Compound activity (PubChem)
mHTT-CaM PPI inh = disrupts binding of mutant huntingtin to calmodulin; AlphaScreen His-mHTT/GST-CaM binding, luminescence; inhibition, % at 15 µM; actives 3.6% (n = 190,000); AID 1671202;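 note: 0% = both proteins with DMSO and 100% = one protein alone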
Pf apPOL block = Pf-apPOL DNA polymerase inhibition | inhibition, % at 10 µM | actives 0.25% (n = 210,000) | Recombinant Pf-apPOL, molecular beacon fluorescence, 1.5 h
The depositor's hits bear a star; · = no result given. The sample as a whole holds a higher share of hits than the screen did. Cut-off read from the data, not from the text of the source: active = inhibition above about 50%; inactive = the rest.

SMILES	mHTT-CaM PPI inh	Pf apPOL block
Cc1cc(C2C(C#N)=C(N)N(c3ccc(Br)cc3)C3=C2C(=O)CCC3)c(C)s1 (stereo unspecified)	46.0	-1.8
COc1ccccc1C(=O)NC(C)c1nc2ccccc2n1Cc1ccccc1F (stereo unspecified)	55.2*	-0.6
O=C(CSc1nn2c(SCC(=O)c3cccs3)nnc2s1)c1cccs1	17.0	4.8
O=[N+]([O-])c1ccccc1CN1CCN(CCOCCO)CC1	1.9	-3.9
CC1=CC(=NS(=O)(=O)c2ccc(Cl)cc2)C(C)=CC1=O	65.0*	-1.6
COc1cccc(C2=N/C(=C/c3ccc(OC)cc3OC)C(=O)O2)c1	10.0	-1.9
Cc1c(N=c2scc(-c3ccc(Cl)cc3)n2Cc2ccco2)c(=O)n(-c2ccccc2)n1C	60.0*	0.1
COc1ccccc1C(=O)Nc1nc2n(n1)C(c1ccccc1)C=C(c1ccccc1)N2 (stereo unspecified)	68.0*	-3.0
c1ccc(C2Nc3ccccc3C3OCCC23)cc1 (stereo unspecified)	-1.0	-0.4
O=C(O)C(Cc1ccccc1)NS(=O)(=O)c1cccc(C(F)(F)F)c1 (stereo unspecified)	5.0	-9.3
Cc1ccc2cc3cc(C(=O)N4CCN(c5ncccn5)CC4)sc3nc2c1	0.0	0.8
CN(CC(=O)N1CCCC1)S(=O)(=O)c1ccc2[nH]c3c(c2c1)CCCC3	0.6	-0.7
N#CC1=C(N)SC(N)=C(C#N)C1c1ccc(Cl)c(Cl)c1	97.6*	-1.6
COc1ccc(C=Nc2ccc(O)cc2)c(OC)c1	71.0*	-7.2
COc1cc(NC(=O)COc2ccc(C)c(C)c2)c(OC)cc1Cl	-9.7	-3.1
COc1ccc(CNC(=O)c2ccc(C)cc2Cl)cc1	-6.8	-5.4
Cn1nc(C(=O)NCc2ccccc2)c2c1CCN(C(=O)Cc1ccccc1)C2	43.3	-5.6
O=C(Cn1cncc1-c1ccc([N+](=O)[O-])cc1)N1CCOCC1	2.8	0.2
Cc1c(Cl)cccc1NC(=O)Cn1ccc2c(=O)[nH]ccc21	15.2	14.1
O=C(CN1C(=O)C(=O)c2ccccc21)c1ccc(Cl)cc1	0.2	-9.6
Cc1cccc(Nc2nccc(C3CCCN(C(=O)c4ccco4)C3)n2)c1 (stereo unspecified)	76.7*	-0.1
COCCC(=O)N1CCc2c(c(-c3nc(C4CC4)no3)nn2C)C1	7.7	-5.2
Cc1ccc(C)n1-c1ccc(C(=O)O)cc1O	12.1	-1.4
CCCCNC(=O)C1CCN(c2nc3ccc(-c4ccncc4)nc3s2)CC1	7.2	2.4
CC1C(=O)N(Cc2cn(Cc3ccco3)nn2)CCS(=O)(=O)N1Cc1ccc(-c2cccnc2)cc1 (stereo unspecified)	6.6	-3.4
SMILES	mHTT-CaM PPI inh	Pf apPOL block
O=S(=O)(c1ccc2[nH]c3c(c2c1)CCCC3)N1CCCc2ccccc21	76.7*	2.1
Cc1ccc(NC(=O)C(C)N(c2ccccc2)S(C)(=O)=O)cc1 (stereo unspecified)	-5.0	-6.5
CSc1cccc(NC(=O)C(=O)NCc2ccco2)c1	·	5.0
CCN1c2cc(C)ccc2-n2cccc2C12CCN(C(=O)Nc1cccc(C)c1)CC2	65.8*	4.8
O=C(Nc1ccc(N2CCN(C(=O)c3ccc(F)cc3)CC2)nc1)C1CCCCC1	-6.0	-6.7
COc1cc(Cl)c(C)cc1NC(=O)C1c2ccccc2C(=O)N2CCc3ccccc3C12 (stereo unspecified)	54.0*	-5.1
O=C(NC1(c2nc(-c3cccnc3)no2)CCCCC1)c1cc(C2CC2)[nH]n1	14.1	2.1
Cc1cc(C)nc(SCC(O)COc2ccc(C(C)(C)C)cc2)n1 (stereo unspecified)	-20.6	-0.7
CCOc1cc(/C=C2\SC(=N)N(c3nonc3N)C2=O)ccc1O	16.0	51.8*
CCCNC(=O)c1cncc(-c2ccc(F)cc2F)c1	12.4	62.2*
O=C(/C=C/c1ccc(-c2ccc(Cl)cc2)o1)c1ccco1	57.7*	-4.0
COc1ccc(CSC(N)=NN)cc1	·	5.0
Nc1ccc(Nc2nc(-c3ccccc3)cs2)cc1	96.9*	5.7
Cc1ccc(-n2ncc3c(N4CCOCC4)ncnc32)c(C)c1	56.0*	-3.3
Brc1ccc(Nc2nc(-c3cccnc3)nc3ccccc23)cc1	12.0	-0.9
COc1cc(/C=C2\C(=O)NC(=O)N(c3ccc(C)cc3)C2=O)cc([N+](=O)[O-])c1O	3.0	5.2
CC(C)(CN1C(=O)C(Cl)=C(Cl)C1=O)CN1C(=O)C(Cl)=C(Cl)C1=O	·	11.9
O=C(O)CCC(=O)Nc1ccccc1Cl	-5.8	-0.7
COc1ccc(C(=O)Nc2nc3ccc(C)cc3s2)cc1[N+](=O)[O-]	1.9	-23.1
COc1cc(/C=C2/NC(=O)NC2=O)c(Br)cc1OCC(=O)O	0.0	-5.0
O=C(CN1CCN(c2ccc(F)cc2)CC1)Nc1ccc(Cl)c(Cl)c1	58.3*	4.5
COc1ccc(CN2CCN(C(=O)c3ccc([N+](=O)[O-])cc3)CC2)cc1Br	16.3	0.6
Cc1ccc(C)c(-c2noc(-c3c(O)c4ccccc4[nH]c3=O)n2)c1	-6.8	-11.9
C=CCN(CC=C)S(=O)(=O)c1ccc(OC)c2ncccc12	-2.5	-4.7
CC1=NN(c2ccccc2)C(=O)/C1=C/c1ccc(O)c(Cl)c1	22.0	0.7
SMILES	mHTT-CaM PPI inh	Pf apPOL block
Cc1cc(Br)ccc1NC(=O)CCCN1C(=O)c2cccnc2C1=O	10.0	-25.3
O=S(=O)(NCCCc1nc2ccccc2[nH]1)c1ccc(Cl)cc1	-2.0	-7.4
Cc1ccccc1OCC(=O)O	-2.6	3.0
O=C(O)c1coc2c1C(=O)CCC2	·	2.7
COc1ccccc1-c1noc(C2CCCN2C(=O)Nc2ccccc2Br)n1 (stereo unspecified)	9.7	3.0
Cc1ccccc1C(=O)N1CCc2c(c(-c3nc(Cc4ccccc4)no3)nn2C)C1	5.0	-1.7
OCCN1CCN(C2C3CC4CC(C3)CC2C4)CC1 (stereo unspecified)	1.2	61.5*
CCSC1=C(C#N)C(Cc2ccccc2)C2=C(CCCC2=O)N1 (stereo unspecified)	-12.2	-4.8
Cc1ccc2c(c1)c1c3n2CCN(C(=O)CN2CCN(C(=O)c4ccco4)CC2)C3CCC1 (stereo unspecified)	57.3*	-1.3
O=C1c2ccccc2C(=O)c2c1oc1c3c(ccc21)OCN(CCc1ccccc1)C3	60.6*	-4.0
COc1ccc(NC(=O)c2c(C)sc3c(C)c(C)[nH]c23)cc1	54.2*	26.3
COc1ccccc1C(=O)Nc1n[nH]c(C)c1-c1ccc(C)cc1	21.3	-0.6
Cc1ccc(S(=O)(=O)N2CCCC(C)(C(=O)NCc3ccccc3)C2)cc1C (stereo unspecified)	-0.2	-5.0
Cc1ccc(N2C=C(C(=O)N3CCCCC3)S(=O)(=O)c3ccccc32)cc1Cl	-7.0	-1.9
CC(C)(C)c1ccc(C2=N/C(=C/c3ccc4c(c3)OCO4)C(=O)O2)cc1	-4.0	-2.0
